# From PubChem
# HT1080 IDH1KD tx: toxicity to HT-1080 IDH1 knockdown cells (counter line); HT-1080 IDH1 knockdown viability, ATP luminescence, 48 h; Potency, µM (series often up to 46.1 µM), usual class: cytotoxic; 2% of 360,000 active; AID 686971
#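 Luminescent ATP read-out (CellTiter-Glo, 10 min at room temperature) after 48 h compound exposure at 37 °C gave viability of IDH1-knockdown HT-1080 cells. Activity was normalised to DMSO and cell-free wells, then fitted as concentration-response curves.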
# IL1B secr inh: inhibitors of inflammasome signaling (IL-1 beta secretion). THP-1 LPS/ATP IL-1B secretion, AlphaLISA, 16 h; stronger effect = lower value. activity change, % at 57.5 µM. 4.7% of 360,000 active. AID 743279; in the data active means activity change below about -50%; inconclusive means mostly about -30% to -49%
#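 Secreted IL-1B measured by AlphaLISA bead assay after 16 h compound exposure of THP-1 cells; compounds (final up to 57.5 uM) added 1 h before LPS (250 ng/mL) and ATP (1.25 mM) stimulation; lower signal means less secretion.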
# TDP1 cell noCPT: qHTS for Inhibitors of human tyrosyl-DNA phosphodiesterase 1 (TDP1): qHTS in cells in absence of CPT. DT40 Tdp1-/- hTDP1 cells, no CPT, ATP luminescence, 48 h. Potency, µM (top dose mostly 46.2 µM), most hits filed as inhibitors. 15% of 420,000 active. AID 686978, 2013; further: nearly all actives have a fitted effect of over 55% in size
#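 Compound effects on proliferation are scored in DT40 Tdp1-/-;hTDP1 cells in the absence of CPT. ATP levels (CellTiter-Glo luminescence) are recorded after a ≥48 hr, 37 °C incubation.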
# HT1080NT lethal: kills 2HG-producing HT-1080-NT fibrosarcoma cells; Potency, µM (titrated, usually from 46.1 µM), hits mostly cytotoxic; HT-1080-NT fibrosarcoma viability, CellTiter-Glo ATP luminescence, 48 h; 1.6% of 360,000 active; AID 686970;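 further: NT is the 2HG producing partner of a matched IDH1 knockdown line; nearly all actives have a fitted effect of over 55% in size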
#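 Compounds were tested in concentration-response format on HT-1080-NT cells for 48 hours at 37 degrees C. Cell viability came from CellTiter-Glo luminescence; curves were classified by r2, response magnitude and activity.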
# TDP1 cell CPT: DT40-hTDP1 cell growth loss with CPT; 12% of 420,000 active; Potency, µM (titrated, usually from 46.2 µM), most hits filed as inhibitors; AID 686979; chicken DT40 Tdp1-/-;hTDP1 cells + 20 nM CPT, ATP luminescence, 48 h; further: nearly all actives have a fitted effect of over 55% in size
#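 Cell growth measured by CellTiter-Glo luminescence after a minimum 48 h, 37 C compound exposure with 20 nM CPT in Tdp1-knockout DT40 cells stably expressing hTDP1, seeded 400/well; qHTS titration format.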
# A number is an active result; n = inactive; u = inconclusive; x = no result given. Shown are actives, neighbours in structure and some others; about 19% of the full set was active somewhere. Unless noted, the call rests on the fitted dose curve; in most records, active means well fitted curve in the direction sought with a large enough effect; inconclusive means small, poorly fitted or top-dose-only effect, or another doubt; inactive means no such curve, though single readings can be large; an effect the other way counts as inactive or inconclusive.
SMILES,HT1080 IDH1KD tx,IL1B secr inh,TDP1 cell noCPT,HT1080NT lethal,TDP1 cell CPT
CCC(C)NC(=O)Cn1ncc2c(C)n(Cc3ccc(F)cc3)c(C)c2c1=O (centres undefined),x,x,u,x,23.1µM
COc1ccc(S(=O)(=O)NCCSCc2ccc(Cl)cc2)cc1NC(C)=O,n,n,26µM,n,u
CCOc1cc(S(=O)(=O)n2c(C)nc3ccccc32)ccc1F,u,n,u,n,u
Cc1nc(=O)c(-c2ccccc2)c(C)n1CCCCCC(=O)O,n,n,n,n,n
CCCC(c1nnnn1C1CCCC1)N1CCN(c2ccccc2F)CC1 (centres undefined),n,n,23µM,n,u
O=c1c2ccccc2nc(/C=C/c2c[nH]c3ccccc23)n1-c1ccc([N+](=O)[O-])cc1,n,n,u,n,10µM
Cc1nc2ccccn2c1C(=O)NNC(=S)Nc1ccccc1,n,n,n,n,n
Cc1ccccc1OC1(C)CCN(Cc2ccc(-c3ccccn3)cc2)C1 (centres undefined),u,n,u,u,u
COc1ccc(-n2c(C)cc(C3=NNC(=NC4CC4)SC3)c2C)cc1,21µM,u,23µM,23µM,u
O=C(CCCNC(=O)c1ccc(Cl)cc1)Nc1nccs1,n,n,n,n,n
Cc1cccc(N2CCN(C(=O)c3cccn4c(=O)c5cc(Cl)ccc5nc34)CC2C)c1 (centres undefined),x,x,u,x,18µM
Cc1nn(C)c(Cl)c1CN1CCCC(CO)(Cc2cccc(Cl)c2)C1 (centres undefined),n,n,15µM,n,15µM
CCc1cccc(OCC(=O)N(C)CC(=O)Nc2cccc(F)c2)c1,n,n,n,n,n
CC(=O)c1cccc(-c2ccnc3c2CC(C(=O)Nc2ccc(F)c(Cl)c2)O3)c1 (centres undefined),u,n,21µM,u,18µM
CN(Cc1cc([N+](=O)[O-])ccc1Cl)C(=O)C[n+]1ccccc1,n,n,n,n,n
COC(CNC(=O)C1CC(=O)N(CCc2ccc(C)cc2)C1)OC (centres undefined),n,n,n,n,n
COc1ccc(N(Cc2nnc3n2CCCCC3)C(=O)Nc2cccc(C)c2)cc1Cl,x,x,n,x,n
Cc1cccnc1CCNC(=O)CC1C(=O)NCCN1CC1CCCCC1 (centres undefined),n,n,n,n,n
O=C(O)CC(Cc1ccc(Br)cc1)C(=O)Nc1ccccc1 (centres undefined),n,n,n,n,n
Cc1sc2ncnc(SCC(=O)NC3CC3)c2c1C,n,n,n,n,n
O=C(c1[nH]c(C(F)(F)F)nc1-c1ccccc1)N1CCN(c2ncccn2)CC1,u,n,u,n,29.1µM
O=C(N/N=C/c1ccc(O)c2ncccc12)c1cccc(Br)c1,18.4µM,n,4.61µM,23.1µM,3.66µM
C=C1CC2C(CCC3(C)C2CCC3(O)C(C)=O)C2(C)CCC(=O)C=C12 (centres undefined),n,-92.0,25.9µM,u,u
COc1ccccc1-n1cnc(N)c1C(=O)c1ccccc1,26µM,n,8.2µM,u,9.2µM
CCN(c1ccccc1)S(=O)(=O)c1ccc(F)cc1C,n,n,u,n,n
SMILES,HT1080 IDH1KD tx,IL1B secr inh,TDP1 cell noCPT,HT1080NT lethal,TDP1 cell CPT
O=C(NCCc1ccccn1)C(F)(F)C(F)(F)C(F)(F)C(F)(F)C(F)(F)C(F)(F)C(F)(F)C(F)F,n,n,n,n,n
COc1cccc(N=NC2C(=O)N(C(N)=S)N=C2C)c1 (centres undefined),n,x,n,26µM,n
CCc1nc2ccc(C(=O)Nc3cccc(OC)c3)cn2c1N(C)CCCc1ccccc1,u,-51,u,u,u
CN(C[C@H](Cc1ccccc1)N(C[C@H](CC1CCCCC1)N(CCc1ccccc1)N=O)N=O)N=O,n,n,u,n,26µM
O=c1[nH]cc(I)cc1I,n,n,n,n,n
CC1(c2nnc(-c3ccccc3)o2)CC(c2ccc([N+](=O)[O-])cc2)=NO1 (centres undefined),n,n,18.4µM,n,u
Cc1ccc(NC(=O)COC(=O)CCc2nc3ccccc3c(=O)[nH]2)cc1Cl,n,n,n,n,n
O=C(OCC(=O)N1CCN(c2ccc(F)cc2)CC1)c1cnc2ccccc2n1,n,n,n,n,n
